# High-throughput results from PubChem BioAssay.
# Shown are actives, neighbours in structure and some others; about 3.1% of the full set was active somewhere.
# SIRT5 block = SIRT5 desuccinylase inhibitors, primary screen, biochemical, fluorescence imaging, single point, set 5; NAD-dependent protein deacylase sirtuin-5, mitochondrial (Homo sapiens), Q9NXA8; actives 1.1% (n = 330,000); Purified SirT5, succinyl-peptide AMC, trypsin-coupled fluorescence; inhibition, % at 15 µM; in the data active = inhibition above about 15%
# Casp6 inh = human caspase-6 inhibitors, primary screen, biochemical, VEID-R110 fluorescence, single point, set 2. inhibition, % at 12.5 µM. actives 0.53% (n = 350,000). P55212. purified caspase-6, Z-VEID-R110 cleavage fluorescence;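 active = mean inhibition across replicates at least about 35%, with every replicate also reaching that limit, limit read from the data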;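 also: 0% = median of neutral control wells and 100% = no fluorescence left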
# Target sequence (P55212 24-179 limits assumed): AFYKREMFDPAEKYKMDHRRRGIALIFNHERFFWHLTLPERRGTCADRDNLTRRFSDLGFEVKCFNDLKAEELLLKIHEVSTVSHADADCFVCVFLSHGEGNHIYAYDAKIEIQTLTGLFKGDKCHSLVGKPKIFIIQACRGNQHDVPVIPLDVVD
# Target sequence (P55212 194-293 limits assumed): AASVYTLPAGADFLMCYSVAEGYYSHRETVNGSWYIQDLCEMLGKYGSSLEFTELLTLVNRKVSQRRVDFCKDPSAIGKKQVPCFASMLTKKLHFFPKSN
# ERAP1 inh = human ERAP1 aminopeptidase inhibitors, primary screen, biochemical, single point, plate reader | inhibition, % at 10.7 µM | actives 0.15% (n = 340,000) | recombinant ERAP1, Leu-AMC fluorescence, 60 min | Endoplasmic reticulum aminopeptidase 1 (Homo sapiens), Q9NZ08;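 active = mean replicate inhibition of at least 30%, or all replicates individually reaching that 30% level; inactive = mean below 30% and not every replicate reaching it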;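 also: 0% = neutral control wells and 100% = L-leucinethiol positive control wells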
# FGF22 binding = binders of human FGF22 protein, primary screen, FGF22 synaptogenesis inhibitor project, biophysical, thermal shift, single point; Fibroblast growth factor 22 (Homo sapiens), Q9HCT0; recombinant FGF22 thermal shift, SYPRO orange fluorescence; percent of sucrose octasulfate shift, DMSO zero; activity (Tm shift, normalised), % at 9.99 µM; actives 1.5% (n = 340,000);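 active = mean Tm shift, scaled 0 neutral to 100 positive control, at about 1.3% or above, every replicate too, limit read from the data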
# Target sequence (Q9HCT0 whole entry, looked up): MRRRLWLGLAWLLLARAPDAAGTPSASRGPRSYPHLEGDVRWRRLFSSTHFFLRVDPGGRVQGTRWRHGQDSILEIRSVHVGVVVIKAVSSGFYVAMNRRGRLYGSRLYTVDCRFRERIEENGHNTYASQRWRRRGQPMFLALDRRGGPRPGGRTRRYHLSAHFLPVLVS
# An asterisk follows results filed as active; . = no result given.
SMILES,SIRT5 block,Casp6 inh,ERAP1 inh,FGF22 binding
Cc1ccc(C)c(S(=O)(=O)N2CCN(C(=O)c3ccc(N4CCCC4)c([N+](=O)[O-])c3)CC2)c1,-0.7,-2.6,-1.8,-0.1
COCCNC(=O)C[C@@H]1CC[C@H]2[C@H](COc3ccc(NC(=O)Nc4cccc(F)c4)cc3C(=O)N2C)O1,23.1*,.,.,0.1
NC(=O)c1ccc(NC(=O)CCCc2nc(-c3ccccc3Cl)no2)cc1,18.1*,-0.4,0.4,.
COc1ccc(N2CCN(C(=O)CN(C)S(=O)(=O)c3ccc4c(c3)c(=O)n(C)c(=O)n4C)CC2)cc1,-4.7,-0.2,4.9,-0.5
Cc1cc(=O)n(C)c(=O)n1CCCCOc1cccc([N+](=O)[O-])c1,8.7,-4.2,-4.9,43.6*
C[C@H](CO)N1C[C@H](C)[C@@H](CN(C)Cc2cccc(F)c2)Oc2ncc(C3=CCCC3)cc2C1=O,8.8,-1.4,0.3,0.0
CC(OC(=O)C1=COCCO1)C(=O)Nc1cc(S(=O)(=O)N2CCCCC2)ccc1Cl (stereo not given),1.9,-2.1,-0.2,43.1*
N#Cc1cccc(-c2ccc(C3[C@@H]4CN(C(=O)Nc5ccc6c(c5)OCO6)C[C@H]3N4)cc2)c1 (stereo not given in full),9.3,-1.4,-0.9,.
C[C@@H]1CN([C@H](C)CO)C(=O)c2cc(NC(=O)Nc3cccc4ccccc34)ccc2O[C@@H]1CN(C)Cc1ccc(C(=O)Nc2ccccc2N)cc1,15.4*,1.3,2.1,-0.3
C[C@@H]1CN([C@@H](C)CO)C(=O)c2cccc(NC(=O)Nc3ccc(C(F)(F)F)cc3)c2O[C@@H]1CN(C)C,-7.0,4.1,0.8,0.1
CC1CCCCC12NC(=O)N(CC(=O)Nc1sccc1C(N)=O)C2=O (stereo not given),-4.8,2.4,2.6,-0.1
Cc1oc2c(c1C(=O)O)C(=O)c1ccccc1C2=O,.,58.5*,.,0.1
COc1ccc(Nc2nc(Cl)nc(Nc3ccc(OC)cc3)n2)cc1,-3.8,-1.9,1.4,42.9*
COCCCNC(=O)CN(CCc1ccccc1)S(=O)(=O)c1ccccc1,-2.5,-0.7,-2.8,0.2
C[C@@H]1CN([C@@H](C)CO)C(=O)c2cc(NS(=O)(=O)c3ccc(F)cc3)ccc2O[C@@H](C)CCCCO[C@@H]1CN(C)Cc1ccc(C(F)(F)F)cc1,-3.4,-0.3,-3.6,0.0
COc1ccc(CCNC(=O)CCNS(=O)(=O)c2cccc(Cl)c2)cc1OC,5.7,-1.2,3.2,-0.1
CCN(CC)C1CCN(Cc2c(C(=O)N3CCCCCCC3)nc3ccc(Cl)cn23)C1 (stereo not given),-1.9,64.3*,-1.7,-0.1
CC1=C(C(=O)OCC(Br)(Br)Br)C(c2cccc([N+](=O)[O-])c2)NC(=O)N1CCCC(=O)O (stereo not given),22.5*,-1.6,-2.0,-0.1
N#Cc1ccc(C(=O)NC(=S)N2CCN(C=O)CC2)cc1,20.0*,1.8,-2.3,-0.3
CN1C(=O)c2cc(NC(=O)C3CC3)ccc2OC[C@H]2O[C@@H](CC(=O)O)CC[C@@H]21,-5.4,37.1*,4.7,.
CN(C)/C=C1/C=C(C=O)OC1=O,5.0,44.9*,10.3,0.2
COCCNc1nc(-c2ccc(OC)cc2)c(-c2ccc(OC)cc2)s1,-2.1,92.3*,2.8,0.1
Cc1ccc(CCNC(=O)CCS(=O)(=O)Cc2ccc(C)cc2)cc1,-1.3,-2.0,0.3,0.1
C[C@@H]1CCCCO[C@H](CN(C)C(=O)NC2CCCCC2)[C@H](C)CN([C@@H](C)CO)C(=O)c2cc(NC(=O)Nc3ccc4c(c3)OCO4)ccc2O1,2.5,1.9,-1.0,-0.8
CC(=O)Nc1ccc(/C=N/Nc2nc3ccccc3s2)cc1,1.1,-2.0,.,0.3
SMILES,SIRT5 block,Casp6 inh,ERAP1 inh,FGF22 binding
O=C(CCN1CCCCC1)N[C@@H]1CC[C@@H](CCNC(=O)c2cc(Cl)cc(Cl)c2)O[C@H]1CO,-4.0,-2.9,-1.1,-0.3
CCCNC1=C(N(C(C)=O)c2cccc(F)c2)C(=O)c2ccccc2C1=O,3.7,80.1*,3.7,-0.1
CN1c2ccc(-c3ccc(F)cc3)cc2[C@@H]2[C@@H](CCN2C(=O)c2ccncc2)[C@@H]1CO,19.0*,.,.,-0.6
NS(=O)(=O)c1cccc(NC(=O)c2ccc3nc[nH]c3c2)c1,2.8,53.9*,-4.4,0.0
Cc1ccccc1NC(=O)COC(=O)CCc1c[nH]c2ccccc12,8.2,0.7,-3.6,0.0
O=C(O)CC1(O)C(=O)N(Cc2ccccc2)c2ccccc21 (stereo not given),2.2,1.1,-2.2,0.0
O=C(CSc1ccc2c(c1)OCCO2)NCc1ccccc1,-2.6,38.0*,-1.0,0.5
Cc1cccc(NC(=O)CSc2n[nH]c(-c3ccncc3)n2)c1,-0.9,-0.1,-0.6,.
CCNC(=O)n1cc(-n2cncn2)c(-c2ccccc2)n1,-0.1,-1.9,1.1,43.4*
C[C@H](CO)N1C[C@H](C)[C@@H](CN(C)Cc2ccncc2)Oc2c(NC(=O)Nc3ccc4c(c3)OCO4)cccc2C1=O,-1.7,1.6,7.8,0.2
CCCNS(=O)(=O)c1ccc(CCC(=O)NCCc2ccc(OC)c(OC)c2)cc1,-1.8,-1.6,-4.0,43.5*
Oc1ccc(/C=N/Nc2ccnc3cc(Cl)ccc23)c(O)c1,-1.5,69.2*,-0.2,0.3
C[C@H]1CN([C@@H](C)CO)C(=O)c2cc(-c3ccccc3F)cnc2O[C@@H]1CN(C)C(=O)c1cnccn1,-0.3,-0.7,1.3,0.1
COc1ccc(-c2cc(C(=O)N(C)Cc3cccc(OC)c3OC)c3ccccc3n2)cc1OC,-4.0,0.8,-13.3,-0.2
COc1cc(Cl)c(CN2CCCC(CO)(Cc3ccccc3F)C2)cc1OC (stereo not given),100.6*,0.0,-1.8,-0.1
Cc1ccc(S(=O)(=O)N[C@H]2CC[C@@H](CCn3cc(C(C)C)nn3)O[C@H]2CO)cc1,25.5*,6.2,2.8,-0.1
COc1ccc(OCC(=O)NC2CCCCCCC2)cc1,0.8,1.5,-3.2,0.1
C[C@H](CO)N1C[C@H](C)[C@H](CN(C)C(=O)Nc2ccc(C(F)(F)F)cc2)OCCCC[C@H](C)Oc2ccc(NS(=O)(=O)c3ccc(Cl)cc3)cc2C1=O,39.9*,0.0,-0.7,-0.1
CC(Oc1ccccc1)c1ccnc2nc(N3CCOCC3)nn12 (stereo not given),-3.8,1.4,-7.8,43.4*
C[C@H]1[C@@H]2C[C@@]3(O[C@H](c4ccc(C(F)(F)F)cc4)N=C3C[C@@H]1c1ccccc1)N(Cc1ccncc1)C2=O,.,1.0,-1.1,42.1
COc1ccc(CN(C)C[C@H]2Oc3ccc(NC(=O)C4CC4)cc3C(=O)N([C@@H](C)CO)C[C@H]2C)cc1,-3.5,2.8,0.0,-0.3
S=c1[nH]nc(-c2cccnc2)n1/N=C/C=C/c1ccco1,-1.0,39.1*,0.6,-1.9
